SMILES strings stand for the structures. The panel holds about 83,000 compounds, 20% with a hit somewhere; the sample as a whole holds those more often.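 Single-dose data. Exposure time 48 hours. Values below 10 considered active.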 Values without a mark were called inactive. Active and inactive are the calls of the source.

The first experiment deals with MCF7 breast. The experiment is described as follows: NCI-60 one-dose screen, 48 h (100 = growth as untreated, 0 = no growth, -100 = all killed). The settings on record: 10 µM unless noted.
Consider `CCN(CC)CCCNc1ccc(Nc2ccc(OC)cc2)cc1`, for which the growth was 110%.
On the same count and under the same terms, to `COc1ccc(-c2c(N)n[nH]c2-c2ccc(Cl)cc2O)cc1OC` belongs 86%.
Turning to `c1csc(-c2c3ccc(=[N+]4CCCCC4)cc-3oc3cc(N4CCCCC4)ccc23)c1`, the growth was -57.2% (active).
In the case of `NS(=O)(=O)c1ccc(-n2nc(C(=O)N/N=C\c3ccc(F)cc3)cc2-c2ccc(Cl)cc2)cc1`, the growth was 81.3%.
`CCN(CC)c1ccc(C(=O)c2ccc(N(CC)CC)cc2)cc1`: the growth was 13.5%.
On the same count and under the same terms, to `COc1ccc(-c2nc(SCC(=O)Nc3nc(-c4ccccc4)cs3)[nH]c(=O)c2C#N)cc1` belongs 96.4%.
Take `O=S(=O)(O)c1ccc(N/N=C/c2ccccc2Cl)cc1`: the growth is 99.2%.
Same read-out and setting: under `CC(C)(C)OC(=O)Nc1ccc2c(c1)C(NC(=O)Nc1cccc(C#N)c1)CC(C)(C)O2` (stereo not given) stands 32.1%; under `CCCCCCCCCCCC(c1ccccc1)[N+](C)(C)C` (stereo not given), 16.1%.
Consider `COc1ccc(C(=NN=C(N)N)c2ccc(OC)cc2)cc1`, for which the growth is 5.47% (active).
Same read-out and setting: under `COc1ccc(NC(=O)CSc2nnc(-c3cc(-c4ccccc4)nc4ccccc34)n2-c2ccccc2)cc1` stands 89.1%.
For the compound `O=C(NC(CSSCC(NC(=O)c1ccccc1)C(=O)O)C(=O)O)c1ccccc1` (stereo not given), the growth was 117%.
On to `Cn1c(=O)c2[nH]c(NN)nc2n(C)c1=O`, for which the growth was 104%.
As to `N/C(=N/N=C/c1ccccc1)N/N=C\c1ccccc1`, the growth was 31.6%.
As for `CCN(CCNc1ccc(C)c2sc3ccccc3c(=O)c12)CC(C)(C)O`, the growth is 81.8%.
Turning to `N#Cc1nc(C#N)c(Sc2ccccc2)c(Sc2ccccc2)c1Sc1ccccc1`, the growth was -72.1% (active).
With `COc1ccc(C(=O)Nn2c(NCC(=O)N3c4ccccc4Sc4ccccc43)nnc2-c2ccc(O)cc2)cc1`, the growth is 111%.
Take `CCC1(C2CCCC2)NC(=O)NC1=O` (stereo not given): the growth was 83.9%.
For the compound `O=[N+]([O-])c1ccc(C2CC(c3ccccc3)=Nc3ccccc3S2)cc1` (stereo not given), the growth was 32.6%.
Same read-out and setting: to `Cn1c(=O)c2c(nc(Cl)n2CCl)n(C)c1=O` belongs 84.4%; to `O=C(CCCCCCSc1nc(-c2ccccc2)cc(-c2ccc(Cl)cc2)n1)NO`, 15.9%; to `CC1(C)CC(=O)CC2(C1)N=C(N)Nc1nc3ccccc3n12` (stereo not given), 89.4%.
As for `COc1ccccc1N1C(=O)/C(=C/C2=Cc3ccccc3OC2)SC1=S`, the growth is 95.5%.
In the case of `O=C(CSc1nccc(Nc2ccc(S(=O)(=O)Nc3nccs3)cc2)n1)c1ccc(F)cc1`, the growth is 96.9%.
`O=C1Nc2ccccc2/C1=C/c1cn(C(=O)c2c(Cl)cccc2Cl)c2ccccc12`: the growth was 22.9%.
Regarding `O=C1Nc2ccccc2/C1=C/c1cn(C(=O)c2ccc(Cl)cc2)c2ccccc12`, the growth was 59.1%.
On the same count and under the same terms, to `N=C1CCC(=N)c2c1c(O)c1ccccc1c2O` belongs 138%; to `Cc1ccc(S(=O)(=O)N/N=C\c2cc(Cl)ccc2O)cc1`, 82.6%.
Still for that read-out and setting: to `COc1ccc(-c2[nH]c(=S)n(C(CC3(C)NCC(=O)N3n3c(-c4ccccc4)cc(C)nc3=S)c3ccc(OC)cc3)c(=O)c2Br)cc1` (stereo not given) belongs 16.5%.
For the compound `COc1cc(N2C(=O)c3nccnc3C2=O)cc(OC)c1OC`, the growth was 95.7%.
Consider `COc1ccc(Cl)cc1NC(=O)C(Br)C(Br)C(=O)O` (stereo not given), for which the growth is 23.8%.
Take `CS(=O)(=O)c1ccc(Nc2nc(N[C@H]3CCCC[C@H]3N)nc3cc[nH]c(=O)c23)cc1`: the growth was 5.47% (active).
Turning to `O=c1oc2ccccc2c(Cl)c1Cl`, the growth was 34%.
For `COc1ccc(NC(=O)CSc2nnc(-c3cc(-c4ccc(S(N)(=O)=O)cc4)nc4ccccc34)n2-c2ccccc2)cc1`, the growth was 78.8%.
Regarding `CCC(CO)Nc1nc2ccc(Cl)cc2c2ccccc12` (stereo not given), the growth was 72.7%.
For `CCOC(=O)c1csc(NC(=O)COc2cccc(/C=C3\Oc4cc(OC)ccc4C3=O)c2)n1`, the growth is 81.1%.
`N#C/C(=C\c1ccc(-c2ccccc2F)o1)c1nc(-c2ccco2)cs1`: the growth was 37.7%.

The subject of the next experiment is HCT-116 colon. Described as above. The settings on record: 10 µM unless noted.
Consider `CCN(CC)CCCNc1ccc(Nc2ccc(OC)cc2)cc1`, for which the growth was 82.2%.
Regarding `COc1ccc(-c2c(N)n[nH]c2-c2ccc(Cl)cc2O)cc1OC`, the growth was 90.1%.
As for `c1csc(-c2c3ccc(=[N+]4CCCCC4)cc-3oc3cc(N4CCCCC4)ccc23)c1`, the growth is -97.1% (active).
Consider `NS(=O)(=O)c1ccc(-n2nc(C(=O)N/N=C\c3ccc(F)cc3)cc2-c2ccc(Cl)cc2)cc1`, for which the growth is 98%.
Regarding `CCN(CC)c1ccc(C(=O)c2ccc(N(CC)CC)cc2)cc1`, the growth is 10.2%.
Consider `COc1ccc(-c2nc(SCC(=O)Nc3nc(-c4ccccc4)cs3)[nH]c(=O)c2C#N)cc1`, for which the growth was 86%.
On the same count and under the same terms, under `O=S(=O)(O)c1ccc(N/N=C/c2ccccc2Cl)cc1` stands 104%; under `CC(C)(C)OC(=O)Nc1ccc2c(c1)C(NC(=O)Nc1cccc(C#N)c1)CC(C)(C)O2` (stereo not given), 30.7%.
As to `CCCCCCCCCCCC(c1ccccc1)[N+](C)(C)C` (stereo not given), the growth was 9.83% (active).
Take `COc1ccc(C(=NN=C(N)N)c2ccc(OC)cc2)cc1`: the growth was 21.5%.
Consider `COc1ccc(NC(=O)CSc2nnc(-c3cc(-c4ccccc4)nc4ccccc34)n2-c2ccccc2)cc1`, for which the growth was 92.6%.
Still for that read-out and setting: to `O=C(NC(CSSCC(NC(=O)c1ccccc1)C(=O)O)C(=O)O)c1ccccc1` (stereo not given) belongs 98.9%.
Consider `Cn1c(=O)c2[nH]c(NN)nc2n(C)c1=O`, for which the growth is 102%.
Regarding `N/C(=N/N=C/c1ccccc1)N/N=C\c1ccccc1`, the growth was 35.9%.
As for `CCN(CCNc1ccc(C)c2sc3ccccc3c(=O)c12)CC(C)(C)O`, the growth is 60%.
`N#Cc1nc(C#N)c(Sc2ccccc2)c(Sc2ccccc2)c1Sc1ccccc1`: the growth is -30.7% (active).
The same measure, in the same setting: to `COc1ccc(C(=O)Nn2c(NCC(=O)N3c4ccccc4Sc4ccccc43)nnc2-c2ccc(O)cc2)cc1` belongs 101%.
For `CCC1(C2CCCC2)NC(=O)NC1=O` (stereo not given), the growth was 99.3%.
With `O=[N+]([O-])c1ccc(C2CC(c3ccccc3)=Nc3ccccc3S2)cc1` (stereo not given), the growth is 36.2%.
With `Cn1c(=O)c2c(nc(Cl)n2CCl)n(C)c1=O`, the growth is 95.9%.
As for `O=C(CCCCCCSc1nc(-c2ccccc2)cc(-c2ccc(Cl)cc2)n1)NO`, the growth is 6.79% (active).
`CC1(C)CC(=O)CC2(C1)N=C(N)Nc1nc3ccccc3n12` (stereo not given): the growth was 96.8%.
On the same count and under the same terms, to `COc1ccccc1N1C(=O)/C(=C/C2=Cc3ccccc3OC2)SC1=S` belongs 84.9%; to `O=C(CSc1nccc(Nc2ccc(S(=O)(=O)Nc3nccs3)cc2)n1)c1ccc(F)cc1`, 95.9%.
Consider `O=C1Nc2ccccc2/C1=C/c1cn(C(=O)c2c(Cl)cccc2Cl)c2ccccc12`, for which the growth is 26.1%.
On to `O=C1Nc2ccccc2/C1=C/c1cn(C(=O)c2ccc(Cl)cc2)c2ccccc12`, for which the growth was 91.6%.
For `N=C1CCC(=N)c2c1c(O)c1ccccc1c2O`, the growth is 101%.
With `Cc1ccc(S(=O)(=O)N/N=C\c2cc(Cl)ccc2O)cc1`, the growth is 48.2%.
As for `COc1ccc(-c2[nH]c(=S)n(C(CC3(C)NCC(=O)N3n3c(-c4ccccc4)cc(C)nc3=S)c3ccc(OC)cc3)c(=O)c2Br)cc1` (stereo not given), the growth was 21.8%.
As for `COc1cc(N2C(=O)c3nccnc3C2=O)cc(OC)c1OC`, the growth was 103%.
As for `COc1ccc(Cl)cc1NC(=O)C(Br)C(Br)C(=O)O` (stereo not given), the growth was 8.19% (active).
Regarding `CS(=O)(=O)c1ccc(Nc2nc(N[C@H]3CCCC[C@H]3N)nc3cc[nH]c(=O)c23)cc1`, the growth is -2.19% (active).
With `O=c1oc2ccccc2c(Cl)c1Cl`, the growth was 32.5%.
Consider `COc1ccc(NC(=O)CSc2nnc(-c3cc(-c4ccc(S(N)(=O)=O)cc4)nc4ccccc34)n2-c2ccccc2)cc1`, for which the growth is 73.9%.
In the case of `CCC(CO)Nc1nc2ccc(Cl)cc2c2ccccc12` (stereo not given), the growth was 71.5%.
As for `Cc1ccc(C2SCC(=O)N2Cc2ccccc2)cc1` (stereo not given), the growth was 94.2%.
For `CCOC(=O)c1csc(NC(=O)COc2cccc(/C=C3\Oc4cc(OC)ccc4C3=O)c2)n1`, the growth is 90.7%.
As to `N#C/C(=C\c1ccc(-c2ccccc2F)o1)c1nc(-c2ccco2)cs1`, the growth is 93%.

Values taken from PubChem BioAssay (NCI).
